Hits are enriched below; roughly 9.3% of the tested compounds scored in any of these assays.
SMN2 splice up – enhancers of SMN2 splice variant expression; HEK293 SMN2-luciferase splicing reporter, luminescence, 30-36 h; hit rate 2.8% among 210,000; Potency, µM (top dose mostly 46.1 µM), most hits filed as activators; further: nearly all actives have a fitted effect of over 55% in size
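HEK293 cells carry an SMN2 minigene-luciferase reporter in which exon 7 inclusion puts luciferase in frame. Cells were seeded at 2000 cells/well, attached for 10-12 hours, then exposed to compounds for 30-36 hours at 37C before ONE-Glo luminescence.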
NPC1 prom act – activates the NPC1 promoter; Potency, µM (highest dose often 9.22 µM), most hits filed as activators; Huh7 NPC1 promoter luciferase reporter, 24 h; hit rate 2.4% among 320,000; further: nearly all actives have a fitted effect of over 60% in size
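Huh7 cells stably carrying NPC1 promoter–luciferase, plated in Opti-MEM with 10% FBS for 2 h, were exposed to compound in DMSO for 24 h at 37 °C; luciferase reagent was added for 10 min and luminescence read.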
ELG1 DNA repair – inhibitors of ELG1-dependent DNA repair in HEK293T cells; HEK293T ELG1-luciferase reporter, luminescence, 16 h; DNA damage induced by 5-fluorouridine; Potency, µM (top dose mostly 46.1 µM), hits mostly inhibitors; hit rate 2.3% among 330,000; further: nearly all actives have a fitted effect of over 55% in size
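Reporter activity after DNA damage by 5-fluorouridine is monitored. Compound-treated cells incubate 16 hr at 37 °C, then ONE-Glo is added for 30 min before luminescence reading.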
ELG1 genotox – genotoxicity induction in ELG1-luciferase HEK293T cells | AID 504466 | hit rate 1.3% among 330,000 | Potency, µM (doses to about 46 µM), actives largely listed as activators | HEK293T ELG1-luciferase reporter, luminescence, 16 h; further: nearly all actives have a fitted effect of over 60% in size
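ELG1-luciferase HEK293T cells, 2,000/well; compound pinned in; 16 hr, 37 °C, 5% CO2; ONE-Glo, 30 min RT; luminescence on CCD imager.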
Rab9 prom act – activates the Rab9 promoter; hit rate 2.8% among 320,000; Potency, µM (series often up to 9.22 µM), actives largely listed as activators; Huh7 Rab9 promoter-luciferase reporter, luminescence, 24 h; further: nearly all actives have a fitted effect of over 60% in size
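Huh7 cells stably carrying Rab9 promoter–luciferase reporter, plated 1500 cells/well, compound added after 2 h and incubated 24 h at 37 °C; luciferase luminescence then read after 10 min with detection reagent.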
FLuc modulator – counter-screen for miR-21 project: firefly luciferase inhibitors or activators. P08659. AID 588342. purified FLuc, Km substrates, luminescence inhibition. Potency, µM (highest dose often 57.5 µM), usual class: inhibitors. hit rate 6.9% among 360,000; further: nearly all actives have a fitted effect of over 55% in size
Target sequence (P08659 whole entry, looked up): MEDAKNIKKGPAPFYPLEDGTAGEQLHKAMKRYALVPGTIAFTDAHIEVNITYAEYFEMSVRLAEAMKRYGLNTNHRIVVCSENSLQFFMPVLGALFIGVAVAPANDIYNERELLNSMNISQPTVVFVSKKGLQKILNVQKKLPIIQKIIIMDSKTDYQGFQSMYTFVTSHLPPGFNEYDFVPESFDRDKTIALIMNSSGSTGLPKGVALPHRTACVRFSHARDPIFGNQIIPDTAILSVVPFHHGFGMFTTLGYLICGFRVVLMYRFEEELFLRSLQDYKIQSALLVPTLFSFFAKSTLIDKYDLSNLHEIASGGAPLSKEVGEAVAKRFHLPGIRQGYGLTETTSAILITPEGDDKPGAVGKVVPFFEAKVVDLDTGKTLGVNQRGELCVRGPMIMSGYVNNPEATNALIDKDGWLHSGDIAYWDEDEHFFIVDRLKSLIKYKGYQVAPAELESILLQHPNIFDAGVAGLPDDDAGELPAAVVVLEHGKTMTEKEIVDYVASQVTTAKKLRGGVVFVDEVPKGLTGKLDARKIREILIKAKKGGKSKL
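Biochemical qHTS of compounds, final roughly 60 µM downward over six points, against 10 nM purified firefly luciferase using Km concentrations of substrates (10 uM D-luciferin, 10 uM ATP) in Tris acetate pH 7.5 buffer; luminescence output.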
A number is an active result; i = inactive; ? = inconclusive; nt = no result given; [ ] = another dose, or the depositor's remark. The call rests on the fitted dose curve; in most records, active means well fitted curve in the direction sought with a large enough effect; inconclusive means small, poorly fitted or top-dose-only effect, or another doubt; inactive means no such curve, though single readings can be large; an effect the other way counts as inactive or inconclusive.

SMILES	SMN2 splice up	NPC1 prom act	ELG1 DNA repair	ELG1 genotox	Rab9 prom act	FLuc modulator
O=[N+]([O-])c1ccc(-c2csc(N3CCCCCC3)n2)cc1	nt	?	?	i	?	12µM
O=C(CNc1ccccc1-c1ccccc1)NCc1ccccc1	i	i	i	i	i	i
Cc1ccc2nc(-c3ccc(SCC(=O)Nc4ccc5c(c4)OCCO5)nc3)[nH]c2c1	?	3.2µM	?	?	2.8µM	0.6µM
Cc1ccc(-c2nc3ccccn3c2NCc2ccc3c(c2)OCO3)cc1	?	?	?	i	?	12µM
Cc1ccc(F)cc1NC(=O)COC(=O)c1ccc2ncsc2c1	nt	i	i	i	i	i
COc1ccc(N2CCN(C(=O)CNC(=O)c3nn(-c4ccc(OC)cc4)c(=O)c4ccccc34)CC2)cc1	nt	i	i	i	i	?
Cc1ccccc1/C=N/Nc1nc2ccccc2[nH]1	nt	?	?	i	3.5µM	11µM
Cc1cc(N2CCCCC2)nc2ccc(NC(=O)CCC(=O)NCCC(C)C)cc12	i	?	?	?	3.2µM	7.6µM
O=C(CSc1ncn(-c2ccccc2)n1)Nc1nncs1	i	i	i	i	i	i
N#CCSc1ccc2nc(-c3ccccc3)cn2n1	nt	2.8µM	?	?	2µM	7.6µM
COCCCNCCCCOc1ccc(Br)cc1C	i	i	i	i	i	i
COc1ccc(NC(=O)c2cc(-c3cccc(OC)c3)on2)cc1	i	i	?	i	i	i
O=C(Nc1ccc2c(c1)CCC2)c1c(F)cccc1Cl	14µM	1.6µM	?	9.2µM	1.3µM	9.5µM
Cc1nc(N2CCN(S(=O)(=O)c3ccccc3C#N)CC2)c2c(-c3ccccc3)csc2n1	nt	i	11.6µM	i	i	i
CCn1cc(Cl)c(C(=O)Nc2ccc3c(c2)OCCO3)n1	11µM	3.2µM	?	?	1.6µM	6µM
Cc1ccc(S(=O)(=O)NCC2CCC(C(=O)N(C)Cc3ccccc3)CC2)cc1 (stereo unspecified)	nt	nt	nt	nt	nt	i
CC(C)(C)C(=O)O/N=C(\N)c1ccc(-c2csnn2)cc1	nt	2.8µM	?	?	4.5µM	7.6µM
CCN(C(=O)C(=O)Nc1ccc2nc3n(c(=O)c2c1)CCCCC3)c1ccc(F)cc1	i	nt	nt	nt	nt	i
Cc1ccnc2nc(C(=O)OCCOc3cccc(Br)c3)nn12	i	i	i	i	i	i
CCN1CCN(c2csc3ccc(Br)cc3c2=O)CC1	nt	nt	nt	nt	nt	13µM
COc1ccccc1C(=O)N1CCN(C2CCN(Cc3ccccc3)CC2)CC1	i	nt	nt	nt	nt	i
CCCNC(=O)c1ccc(N2CCC3(CC2)CC(c2ccccc2)=NO3)c(NC(=O)Cc2ccc(F)cc2)c1	nt	i	21µM	i	i	i
Brc1c(-c2ccc3c(c2)OCO3)nc2ncccn12	nt	i	?	?	?	24µM
Cc1cccc2c1-c1sc(C(=O)Nc3nccs3)cc1CO2	?	2.5µM	?	?	1.1µM	2.4µM
COc1ccccc1C(=O)Nc1nc(-c2cccs2)c(NC(C)=O)s1	?	i	?	9.2µM	?	0.76µM
SMILES	SMN2 splice up	NPC1 prom act	ELG1 DNA repair	ELG1 genotox	Rab9 prom act	FLuc modulator
O=S(=O)(Nc1cccc(-c2ccc(N3CCCC3)nn2)c1)c1ccc(F)c(C(F)(F)F)c1	nt	nt	nt	nt	nt	19µM
Cn1cccc1-c1nc2ccc(NC(=O)c3ccco3)cc2[nH]1	i	i	?	i	i	16.9µM
O=C(Nc1cccnc1)c1cccc(-c2cc3ccccc3oc2=O)c1	i	i	?	i	i[1.84 µM]	?
CC(C)c1ccc(OCC(=O)NC2CC(C)(C)NC(C)(C)C2)c(Br)c1	nt	i	i	i	i	i
COc1ccc(-c2noc(CNC(=O)c3ccc(OC)cc3OC)n2)cc1	i	nt	nt	nt	nt	i
CCOC(=O)c1cc(=O)n2[nH]c(-c3ccc(C)cc3)cc2n1	?	i	i	?	i	13µM
O=C(NCc1ccc(Cl)cc1)c1ccc2c(Cl)c3c(nc2c1)CCCC3	i	nt	nt	nt	nt	i
C=CCn1c(O)c(N=NC(=O)c2ccc3c(c2)OCO3)c2ccccc21	i	?	?	i	?	3.01µM
Cc1csc2c(N3CCN(C(=O)c4ccc(C(C)(C)C)cc4)CC3)ncnc12	nt	i	14.6µM	i	i	26.9µM
COC(=O)CSc1nnc(-c2sc3ccccc3c2Cl)o1	i	i	i	i	i	5.36µM
Cc1cc(C(=O)COC(=O)C2=NN(c3ccccc3)C(=O)CC2)c(C)n1CC(F)(F)F	i	i	i	i	i	i
CCc1ccc(-c2nc(CSCC(=O)NCc3ccco3)c(C)o2)cc1	i	i	?	i	i	24µM
CC(=O)Cc1nsc(NC(=O)c2ccc(-c3ccccc3Cl)o2)n1	11.2µM	i	i	?	i	10.7µM
COC(=O)C(Cc1ccc(OC(=O)c2ccccc2Cl)cc1)N1Cc2ccccc2C1=O (stereo unspecified)	i	?	?	i	4µM	?
Cc1cccc(Nc2nc(N)nc(N)c2S(=O)(=O)c2ccccc2)c1	i	nt	nt	nt	nt	i
Cc1ccc(C(=O)COC(=O)c2cccs2)cc1	?	0.79µM	?	?	0.45µM	0.15µM
CCOc1ccc(N2CCCn3c2nc2c3c(=O)n(CCc3ccccc3)c(=O)n2C)cc1	i	i	i	i	i	i
CCCCCCCCCC[n+]1cccc2c3ccccc3ccc21	i	i	2.31µM	i	i	i
C=CCOc1ccc(Cl)cc1CNC1CCCC1	i	i	i	i	i	i
COc1ccc(NC(=O)C(=O)c2cn(CC(=O)N3CCCC3)c3ccccc23)cc1OC	nt	i	i	i	i	?
Cc1ccccc1OCC(=O)Nc1ccc(N2CCN(C(=O)c3ccco3)CC2)cc1	nt	i	21µM	i	i	i
CCOc1cccc(/C=N/NC(=O)c2cccnc2)c1O	nt	i	?	?	i	19µM
CCN1CCN(c2ncc3c(n2)CCN(Cc2cc(Br)cs2)C3)CC1	nt	nt	nt	nt	nt	i
O=C(Nc1ccsc1C(=O)O)c1ccc(Cl)cc1	nt	2.8µM	?	23µM	4µM	8.5µM
COc1cccc(NC(=O)c2ccccc2C(F)(F)F)c1	i	i	?	i	i	i
O=C(NC1CCCCCCC1)c1cccc(Cl)c1	nt	?	?	?	?	15.1µM
CCC[C@H](CN[C@@H](CNC)[C@H](C)CC)NCCc1cc(C(F)(F)F)cc(C(F)(F)F)c1	nt	i	21µM	i	i	i
Cc1cccc(CSc2cccc3cccnc23)c1	i	i	?	?	i	19µM
